PubChem BioAssay (NCI)
This is part of a sample that, as a whole, favours compounds with a hit. Of some 79,000 tested, about 15% had one in any assay. Unmarked numbers belong to inactive results. The source made the active and inactive calls. Rule as the data show it: active = growth inhibition above about 70%; inactive = the rest.

How the values were obtained:
[1] = NCI Yeast Anticancer Drug Screen. Data for the mec2-1 strain (AID 157); conditions: S. cerevisiae mec2-1 strain, active compounds read high
Procedure, shortened: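 Cells of the genetically defined mec2-1 yeast strain are incubated with test compound. Inhibition of growth is calculated against vehicle-treated controls.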

[2] = NCI Yeast Anticancer Drug Screen. Data for the rad14 strain (AID 159);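 also: 0% = growth of vehicle-treated control cultures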; conditions: S. cerevisiae rad14 strain growth inhibition, active compounds read high
Procedure, shortened: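 DNA repair-defective yeast, compound-exposed; % growth inhibition derived by comparison with vehicle-treated controls.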

[3] = NCI Yeast Anticancer Drug Screen. Data for the sgs1 mgt1 strain (AID 161);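 also: 0% = growth of cultures given vehicle only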; conditions: S. cerevisiae sgs1 mgt1 strain, active compounds read high
Procedure, shortened: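 Inhibition of yeast growth, normalised to vehicle-treated controls, is reported for a strain bearing genetic alterations in DNA damage repair.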

[4] = NCI Yeast Anticancer Drug Screen. Data for the CLN2oe strain (AID 163);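 also: 0% = growth of vehicle-only control cultures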; conditions: S. cerevisiae CLN2oe strain, active compounds read high
Procedure, shortened: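 Strain altered in cell-cycle control, incubated with compound; growth compared to solvent-treated controls.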

[5] = NCI Yeast Anticancer Drug Screen. Data for the cln2 rad14 strain (AID 165);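 also: 0% = growth equal to vehicle treated cultures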; conditions: S. cerevisiae cln2 rad14 strain, active compounds read high
Procedure, shortened: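 The screen exposed genetically defined yeast (cln2 rad14) to test compounds and scored growth inhibition relative to vehicle-treated controls.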

[6] = NCI Yeast Anticancer Drug Screen. Data for the bub3 strain (AID 167); conditions: S. cerevisiae bub3 mutant strain, active compounds read high
Procedure, shortened: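 In this screen, a yeast mutant lacking normal mitotic checkpoint function is challenged with compound. Relative growth versus vehicle gives the inhibition value.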

[7] = NCI Yeast Anticancer Drug Screen. Data for the wt2 strain (AID 169);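 also: 0% = growth of vehicle-treated yeast cultures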; conditions: S. cerevisiae wt2 strain growth inhibition, active compounds read high
Procedure, shortened: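 Steps: yeast strain treated with compound; growth recorded; inhibition calculated relative to cultures given vehicle alone.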

[8] = NCI Yeast Anticancer Drug Screen. Data for the mlh1 strain (AID 171);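 also: 0% = growth of vehicle-treated control cultures of the same strain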; conditions: S. cerevisiae mlh1 strain growth inhibition, active compounds read high
Procedure, shortened: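 Yeast screen: mutant strain plus compound, growth scored against vehicle control wells.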

[9] = NCI Yeast Anticancer Drug Screen. Data for the sgs1 strain (AID 173);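 also: 0% = growth of vehicle-only control cultures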; conditions: S. cerevisiae sgs1 mutant, active compounds read high
Procedure, shortened: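 Inhibition of yeast growth served as the measure. The mutant strain was treated with each compound, and growth was normalised to cultures receiving vehicle alone.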

[10] = NCI Yeast Anticancer Drug Screen. Data for the mlh1 rad18 strain (AID 175); conditions: S. cerevisiae mlh1 rad18 strain growth inhibition, active compounds read high
Procedure, shortened: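 Compound-treated yeast growth, normalised to vehicle controls. Strain bears defined DNA repair mutations.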

[11] = NCI Yeast Anticancer Drug Screen. Data for the rad18 strain (AID 177); conditions: S. cerevisiae rad18 mutant growth inhibition, active compounds read high
Procedure, shortened: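 Inhibition values reflect reduced yeast growth compared with vehicle-treated controls, using a strain engineered with a DNA damage repair defect.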

[12] = NCI Yeast Anticancer Drug Screen. Data for the rad52 strain (AID 147);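 also: 0% = growth of vehicle-treated control cultures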; conditions: S. cerevisiae rad52 mutant growth inhibition, active compounds read high
Procedure, shortened: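 Genetically altered yeast (DNA damage repair defect) treated with compound; inhibition calculated relative to vehicle.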

[13] = NCI Yeast Anticancer Drug Screen. Data for the wt1 strain (AID 149);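 also: 0% = growth of vehicle-treated wt1 cultures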; conditions: S. cerevisiae wt1 strain (SPY 50644) growth inhibition, active compounds read high
Procedure, shortened: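 wt1 strain grown with compound or vehicle; inhibition taken from the growth difference.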

[14] = NCI Yeast Anticancer Drug Screen. Data for the rad50EPP+ strain (AID 151);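 also: 0% = growth of vehicle-treated control cultures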; conditions: S. cerevisiae rad50 mutant strain, active compounds read high
Procedure, shortened: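 Strain rad50EPP+; compound exposure; % growth inhibition vs vehicle.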

[15] = NCI Yeast Anticancer Drug Screen. Data for the mgt1 strain (AID 153); conditions: S. cerevisiae mgt1 mutant growth inhibition, active compounds read high
Procedure, shortened: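 Read-out: yeast growth inhibition vs vehicle control. Strain mgt1, drawn from a panel altered in DNA damage repair or cell cycle control.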

[16] = NCI Yeast Anticancer Drug Screen. Data for the rad50 strain (AID 155);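 also: 0% = growth of vehicle-only cultures of the same strain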; conditions: S. cerevisiae rad50 strain growth inhibition, active compounds read high
Procedure, shortened: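 DNA repair mutant yeast, compound exposure, growth read-out; inhibition is taken relative to vehicle.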

[17] = at 5.0 µM (retest, dose inferred, filed as 0.5)
[18] = at 50.0 µM (retest, dose inferred, filed as 5.0)

With `CNC(=S)N/N=C(/C)CCC/C(C)=N/NC(=S)NC` the growth inhibition [1, 17] was 66%, the growth inhibition ([1]; at 11.0 µM) was 53% and the growth inhibition ([1]; at 33.0 µM) was 48%. The growth inhibition [1, 18] was 55%, the growth inhibition ([1]; at 50.0 µM) was 43.4% and the growth inhibition ([1]; at 100.0 µM) was 35%. It also gave a growth inhibition ([2]; at 1.2 µM) of 30%, a growth inhibition ([2]; at 3.7 µM) of 44% and a growth inhibition ([2]; at 11.0 µM) of 61%. It also gave a growth inhibition ([2]; at 33.0 µM) of 61%, a growth inhibition ([2]; at 100.0 µM) of 52% and a growth inhibition [3, 17] of 48%. The growth inhibition [3, 18] was 53%, the growth inhibition ([3]; at 50.0 µM) was 66.5% and the growth inhibition ([4]; at 1.2 µM) was 80% (active). The growth inhibition ([4]; at 3.7 µM) was 97% (active), the growth inhibition ([4]; at 11.0 µM) was 98% (active) and the growth inhibition ([4]; at 33.0 µM) was 98% (active). The growth inhibition ([4]; at 100.0 µM) was 97% (active), the growth inhibition [5, 17] was 21% and the growth inhibition [5, 18] was -2%. For the same compound, the growth inhibition ([5]; at 50.0 µM) was 27.2%, the growth inhibition ([6]; at 1.2 µM) was 43% and the growth inhibition ([6]; at 3.7 µM) was 62%. For the same compound, the growth inhibition [6, 17] was 70% (active), the growth inhibition ([6]; at 11.0 µM) was 65% and the growth inhibition ([6]; at 33.0 µM) was 73% (active). The growth inhibition [6, 18] was 69%, the growth inhibition ([6]; at 50.0 µM) was 54.4% and the growth inhibition ([6]; at 100.0 µM) was 74% (active). The growth inhibition ([7]; at 1.2 µM) was 16%, the growth inhibition ([7]; at 3.7 µM) was 58% and the growth inhibition ([7]; at 11.0 µM) was 78% (active). The growth inhibition ([7]; at 33.0 µM) was 72% (active), the growth inhibition ([7]; at 100.0 µM) was 67% and the growth inhibition ([8]; at 1.2 µM) was -2%. It also gave a growth inhibition ([8]; at 3.7 µM) of 34%, a growth inhibition ([8]; at 11.0 µM) of 52% and a growth inhibition ([8]; at 33.0 µM) of 37%. It also gave a growth inhibition ([8]; at 100.0 µM) of 40%, a growth inhibition ([9]; at 1.2 µM) of 14% and a growth inhibition ([9]; at 3.7 µM) of 24%. It also gave a growth inhibition ([9]; at 11.0 µM) of 65%, a growth inhibition ([9]; at 33.0 µM) of 63% and a growth inhibition ([9]; at 100.0 µM) of 62%. It also gave a growth inhibition [10, 17] of 55%, a growth inhibition [10, 18] of 63% and a growth inhibition ([10]; at 50.0 µM) of 62.4%. For the same compound, the growth inhibition ([11]; at 1.2 µM) was 1%, the growth inhibition ([11]; at 3.7 µM) was 21% and the growth inhibition ([11]; at 11.0 µM) was 19%. It also gave a growth inhibition ([11]; at 33.0 µM) of 24% and a growth inhibition ([11]; at 100.0 µM) of 37%.

In the case of `CC(C)N(CCCNc1c2ccccc2nc2cccc([N+](=O)[O-])c12)C(C)C`, the growth inhibition ([12]; at 1.2 µM) is reported as 51%, the growth inhibition ([12]; at 3.7 µM) is reported as 87% (active) and the growth inhibition ([12]; at 11.0 µM) is reported as 95% (active). For the same compound, the growth inhibition ([12]; at 33.0 µM) was 97% (active), the growth inhibition ([12]; at 100.0 µM) was 98% (active) and the growth inhibition ([13]; at 1.2 µM) was 0%. For the same compound, the growth inhibition ([13]; at 3.7 µM) was 5%, the growth inhibition ([13]; at 11.0 µM) was 43% and the growth inhibition ([13]; at 33.0 µM) was 94% (active). For the same compound, the growth inhibition ([13]; at 100.0 µM) was 98% (active), the growth inhibition ([14]; at 1.2 µM) was 52% and the growth inhibition ([14]; at 3.7 µM) was 86% (active). For the same compound, the growth inhibition ([14]; at 11.0 µM) was 93% (active), the growth inhibition ([14]; at 33.0 µM) was 95% (active) and the growth inhibition ([14]; at 100.0 µM) was 96% (active). The growth inhibition ([15]; at 1.2 µM) was -1%, the growth inhibition ([15]; at 3.7 µM) was 8% and the growth inhibition ([15]; at 11.0 µM) was 67%. For the same compound, the growth inhibition ([15]; at 33.0 µM) was 97% (active), the growth inhibition ([15]; at 100.0 µM) was 99% (active) and the growth inhibition ([16]; at 1.2 µM) was 42%. For the same compound, the growth inhibition ([16]; at 3.7 µM) was 82% (active), the growth inhibition [16, 17] was 86% (active) and the growth inhibition ([16]; at 11.0 µM) was 92% (active). For the same compound, the growth inhibition ([16]; at 33.0 µM) was 94% (active), the growth inhibition [16, 18] was 98% (active) and the growth inhibition ([16]; at 50.0 µM) was 92.8% (active). For the same compound, the growth inhibition ([16]; at 100.0 µM) was 97% (active), the growth inhibition ([1]; at 1.2 µM) was 12% and the growth inhibition ([1]; at 3.7 µM) was 76% (active). For the same compound, the growth inhibition [1, 17] was 88% (active), the growth inhibition ([1]; at 11.0 µM) was 97% (active) and the growth inhibition ([1]; at 33.0 µM) was 98% (active). The growth inhibition [1, 18] was 99% (active), the growth inhibition ([1]; at 50.0 µM) was 94.5% (active) and the growth inhibition ([1]; at 100.0 µM) was 99% (active). The growth inhibition ([2]; at 1.2 µM) was 93% (active), the growth inhibition ([2]; at 3.7 µM) was 98% (active) and the growth inhibition ([2]; at 11.0 µM) was 99% (active). For the same compound, the growth inhibition ([2]; at 33.0 µM) was 99% (active), the growth inhibition ([2]; at 100.0 µM) was 99% (active) and the growth inhibition [3, 17] was 91% (active). The growth inhibition [3, 18] was 98% (active), the growth inhibition ([3]; at 50.0 µM) was 94.5% (active) and the growth inhibition ([4]; at 1.2 µM) was -9%. For the same compound, the growth inhibition ([4]; at 3.7 µM) was -12%, the growth inhibition ([4]; at 11.0 µM) was 51% and the growth inhibition ([4]; at 33.0 µM) was 91% (active). The growth inhibition ([4]; at 100.0 µM) was 96% (active), the growth inhibition [5, 17] was 97% (active) and the growth inhibition [5, 18] was 98% (active). The growth inhibition ([5]; at 50.0 µM) was 95.7% (active), the growth inhibition ([6]; at 1.2 µM) was -20% and the growth inhibition ([6]; at 3.7 µM) was -18%. The growth inhibition [6, 17] was -10%, the growth inhibition ([6]; at 11.0 µM) was 17% and the growth inhibition ([6]; at 33.0 µM) was 90% (active). The growth inhibition [6, 18] was 97% (active), the growth inhibition ([6]; at 50.0 µM) was 33.5% and the growth inhibition ([6]; at 100.0 µM) was 98% (active). For the same compound, the growth inhibition ([7]; at 1.2 µM) was 1%, the growth inhibition ([7]; at 3.7 µM) was 14% and the growth inhibition ([7]; at 11.0 µM) was 68%. For the same compound, the growth inhibition ([7]; at 33.0 µM) was 96% (active), the growth inhibition ([7]; at 100.0 µM) was 98% (active) and the growth inhibition ([8]; at 1.2 µM) was 6%. For the same compound, the growth inhibition ([8]; at 3.7 µM) was 14%, the growth inhibition ([8]; at 11.0 µM) was 72% (active) and the growth inhibition ([8]; at 33.0 µM) was 96% (active). The growth inhibition ([8]; at 100.0 µM) was 98% (active), the growth inhibition ([9]; at 1.2 µM) was 80% (active) and the growth inhibition ([9]; at 3.7 µM) was 91% (active). For the same compound, the growth inhibition ([9]; at 11.0 µM) was 95% (active), the growth inhibition ([9]; at 33.0 µM) was 97% (active) and the growth inhibition ([9]; at 100.0 µM) was 98% (active). The growth inhibition [10, 17] was 93% (active), the growth inhibition [10, 18] was 98% (active) and the growth inhibition ([10]; at 50.0 µM) was 95.9% (active). The growth inhibition ([11]; at 1.2 µM) was 95% (active), the growth inhibition ([11]; at 3.7 µM) was 95% (active) and the growth inhibition ([11]; at 11.0 µM) was 95% (active). For the same compound, the growth inhibition ([11]; at 33.0 µM) was 95% (active) and the growth inhibition ([11]; at 100.0 µM) was 98% (active).
